High-throughput results as filed in PubChem.
VCAM1 TNFa inh: inhibitors of TNFa-induced VCAM1 expression, primary screen, imaging, HUVEC, TNFa stimulus, immunofluorescence. HUVEC TNFa-induced VCAM-1 immunofluorescence, high-content imaging. inhibition, % at 2 µM. actives 0.48% (n = 95,000);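 active = inhibition above the batch mean plus 3 SD, with images confirmed as a hit by eye, cut at about 37% in these data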
cytoskel mod: modifiers of F-actin cytoskeleton organization, primary screen, imaging, HUVEC, phalloidin staining, high-content imaging | inhibition, % at 2 µM | HUVEC TNFa F-actin phalloidin imaging | AID 836, 2007 | actives 0.18% (n = 91,000);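 active = inhibition above the batch mean plus 3 SD and confirmed as a hit by visual image inspection, cut at about 30% in these data, passing the limit was not always enough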
TNFa cytotox: cytotoxicity in TNFa-stimulated HUVEC, primary screen, cytotoxicity control for VCAM1 expression modulator project, imaging, Hoechst nuclei count; AID 848, 2007; actives 0.17% (n = 93,000); HUVEC TNFalpha-stimulated, Hoechst cell count; cell count reduction, % at 2 µM;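 active = cell count reduction exceeding the screen mean by over 5 SD, scaled to untreated wells per plate, cut at about 78% in these data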;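 note: cells counted after 24 h of TNF alpha exposure following the 1 h pretreatment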
E-sel TNF inh: E-selectin induction blockers in HUVEC – imaging, immunofluorescence, high content, primary screen; HUVEC TNFa-induced E-selectin immunofluorescence; actives 0.71% (n = 120,000); inhibition, % at 2 µM; AID 1246, 2008;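 active = inhibition above the batch mean plus 3 SD, and confirmed as a hit on visual image review, cut at about 43% in these data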
A number is an active result; n = inactive; x = not tested or not shown. Sampled rows, rich in hits. Any-hit rate of the full collection: about 1.2%.

SMILES	VCAM1 TNFa inh	cytoskel mod	TNFa cytotox	E-sel TNF inh
Cc1ccc(NC2OC(C(O)CO)C(O)C2O)cc1[N+](=O)[O-] (configuration not stated)	n	x	n	64
O=C(CN(C(=O)CCC(=O)Nc1ccccn1)c1ccc2c(c1)OCO2)NCc1ccco1	n	n	n	70
CCOc1cc(/C=C2\C(=O)N(c3ccc(C(N)=O)cc3)N=C2C)ccc1OC(=O)c1cccs1	n	n	n	n
CCN1CCCC1CNC1=NCCCCC1 (configuration not stated)	n	n	n	71
CCCCOc1ccc2ccccc2c1C=O	n	n	n	52
CCOC(=O)N1CCc2c(sc3c2c(=O)n(Cc2ccccc2)c(=O)n3Cc2ccccc2F)C1	x	x	x	n
O=C(O)C(=O)/C(=C\c1ccccc1)c1ccc2ccccc2n1	n	n	n	91
COc1cccc(OC)c1NC(=O)CN1CCC(NC(=O)c2cccc(F)c2)CC1	100	70	92	n
COc1ccc(C(C)=O)cc1CSc1nnc(Nc2ccccc2)s1	x	x	x	n
O=C(NCc1ccco1)c1ccc(CNc2c(N3CCCCC3)c(=O)c2=O)cc1	x	x	x	n
C=C(C)CC(NCCc1ccccc1)c1ccco1 (configuration not stated)	x	x	x	72
C=CCN1C(c2cccc(C(F)(F)F)c2)=CS/C1=C(/C#N)c1nnc(N2CCOCC2)n1-c1ccccc1	x	x	x	72
Cc1sc(NC(=O)c2ccco2)c(C(c2cccnc2)N2CCCC2)c1C (configuration not stated)	n	n	n	x
O=C1C2CCCN2C(=O)N1CCCCN1CCN(c2cccc(Cl)c2)CC1 (configuration not stated)	x	x	x	n
COc1cc(Cl)c(C)cc1NC(=O)COC(=O)c1cc[n+]([O-])cc1	x	x	x	n
Cn1c(N)c(C(=O)COC(=O)CN2C(=O)c3ccccc3C2=O)c(=O)n(C)c1=O	x	x	x	68
CC(=O)Nc1nc(C)c(-c2csc(Nc3cccc([N+](=O)[O-])c3)n2)s1	n	n	n	n
CCOC(=O)N1CCc2c(sc3c2c(=O)n(Cc2ccccc2)c(=O)n3Cc2cccc(C)c2)C1	x	x	x	88
CCn1c(SCc2nc(CC(=O)Nc3ccccc3OC)no2)nnc1-c1cccs1	n	n	n	100
CC(=O)c1cccc(NC(=O)CSCc2ccccc2)c1	n	n	n	n
CCOC(=O)CC(=O)CSc1nc2c(sc(=S)n2-c2ccccc2)c(=O)[nH]1	n	n	n	x
CC(C)(C)NC(=O)CSc1nsc(SCC(=O)NC(C)(C)C)c1C#N	72	n	n	x
CN(C)c1cc[n+](CC(=O)Nc2ccc(Oc3ccccc3)cc2)cc1	x	x	x	n
COc1ccccc1NC(=O)c1ccc(S(=O)(=O)N2CCCC2)cc1	n	n	n	100
CCc1ccccc1OCC(=O)OCC(=O)c1c(N)n(C)c(=O)n(C)c1=O	x	x	x	n
SMILES	VCAM1 TNFa inh	cytoskel mod	TNFa cytotox	E-sel TNF inh
COc1ccc(OC)c(N(CC(=O)NC2CC2)S(=O)(=O)c2ccc(C)cc2)c1	n	n	90	n
COC(=O)c1ccc(COc2ccccc2/C=C(\C#N)C(=O)Nc2c(C)cccc2C)cc1	x	x	x	n
C=CCN1CCN(C(c2cc(OC)ccc2OC)c2nnnn2CC2CCCO2)CC1 (configuration not stated)	n	n	n	71
Cc1nc(S(=O)(=O)N(C)Cc2ccccc2)c(C#N)c(C)c1Cl	78	n	92	n
Cc1cc(N2CCCCC2)nc(NCc2ccccc2)n1	n	n	n	72
O=C(N/N=C/C(Br)=C/c1ccccc1)c1cc(-c2ccco2)[nH]n1	x	x	x	n
CC(=O)CSc1nsc(SCC(C)=O)c1C#N	n	n	n	n
CCOC(=O)c1c(NC(C)=O)sc2c(O)cccc12	x	x	x	56
CC(=O)Nc1nc2n(n1)C(c1ccc(F)cc1)C=C(c1ccccc1)N2 (configuration not stated)	n	38	n	n
Cc1cc(-n2c(C)cc(C(=O)CN3C(=O)NC4(CCCCC4)C3=O)c2C)no1	n	n	90	n
Cc1noc(C)c1S(=O)(=O)N1CCN(C(c2ccccc2)c2ccc(Cl)cc2)CC1 (configuration not stated)	n	n	86	x
COc1ccc(-c2c/c(=N\c3nc(-c4ccccc4)c(C)s3)c3ccccc3o2)cc1O	51	n	n	n
O=C(CSc1ncn[nH]1)Nc1ccc(Cl)c(Cl)c1	n	n	n	n
Cc1ccc2nc(-c3ccc(NS(C)(=O)=O)cc3)cc(-c3ccccc3)c2c1	n	n	x	n
CCOC(=O)N1CCN(C(=O)COc2cccc3c2CCN(Cc2ccccc2C)C3=O)CC1	x	x	x	n
CC(Sc1nnc(-c2cccs2)n1Cc1ccccc1)C(=O)NCc1ccc2c(c1)OCO2 (configuration not stated)	n	x	n	80
CCOc1cc(C2CC(=O)N3CN(C4CCCCC4)CSC3=C2C#N)ccc1O (configuration not stated)	n	n	82	x
Nc1c(C(=O)NCc2ccc(Cl)cc2)sc2nc3c(c(C(F)(F)F)c12)CCC3	n	n	n	65
CCN(CC)S(=O)(=O)c1ccc(NC(=O)CSc2nnc(-c3ccc(F)cc3)o2)cc1	n	n	n	61
CCOc1ccc(N2C(=O)CSC2c2ccncc2)cc1 (configuration not stated)	91	n	n	n
COc1cc(/C=N/Nc2nn3cnnc3c3ccccc23)ccc1O	n	n	n	x
CNc1c([N+](=O)[O-])cnn1-c1ccc(Cl)cc1	n	50	n	n
Cc1cccc(N2C(=O)CC(Sc3nc(-c4ccccc4)c4cc(Cl)ccc4n3)C2=O)c1 (configuration not stated)	n	n	n	x
Cc1ccccc1Cn1nc(C)c(NC(=O)c2cc(-c3cccs3)on2)c1C	91	n	80	x
COc1ccc(N2CCN(C(=O)CSc3nnc4c(C)cc5cc(C)ccc5n34)CC2)cc1	n	51	n	x
SMILES	VCAM1 TNFa inh	cytoskel mod	TNFa cytotox	E-sel TNF inh
C=CCN1C(c2ccc(Br)cc2)=CS/C1=C(/C#N)c1nnc(N2CCOCC2)n1-c1ccccc1	x	x	x	n
O=C1/C(=C/c2cccs2)SC(=S)N1c1ccccc1	n	n	n	56
CCCC1=Nc2cc(C(=O)NCCCOC(C)C)ccc2Sc2ccccc21	n	n	n	n
Cc1ccccc1-n1ncc2c([N+](=O)[O-])cc([N+](=O)[O-])cc21	n	n	n	n
O=C(COC(=O)Cc1ccccc1F)Nc1cccc(S(=O)(=O)NC2=NCCCCC2)c1	x	x	x	n
O=C(O)c1c[nH]c2ccc(S(=O)(=O)N3CCOCC3)cc12	55	n	n	x
O=C(c1cnccn1)N1CCN(c2ccccc2)CC1	n	n	n	59
Cc1ccc2nc3c(cc(C#N)c(=O)n3CC3CCCO3)c(=O)n2c1 (configuration not stated)	x	x	x	n
CC(C)(C)NC(=O)CSc1nnc(C2CC2)n1Cc1ccccc1	x	x	x	n
Cc1ccc(CNC(=O)c2sc3nc4c(c(C(F)(F)F)c3c2N)CCC4)cc1	n	n	n	n
CCOc1cc(C(=O)Nc2cccc3ncccc23)cc(OCC)c1OCC	n	53	n	x
CCOc1ccc(C(F)(F)F)cc1NC(C)=O	n	n	n	x
CCCCCCCC(=O)Nc1ccc(S(=O)(=O)Nc2nccs2)cc1	x	x	x	n
CCC(=O)c1ccc(N2CCOCC2)c(F)c1	n	n	n	56
